# Results filed as inconclusive are left out. Where a structure was tested more than once in an assay, its records may differ in their call. Calls of active or inactive are those of the source. Calls come from the whole dose curve.
# Molecular target: Acetylcholinesterase (Homo sapiens) (UniProt P22303)
# Assay: Acetylcholinesterase (AChE) small molecule antagonists: enzyme-based qHTS assay (AID 1347397); note: nearly all actives have a fitted effect of over 55% in size
# Settings: Potency: AChE enzyme activity inhibition; outcome: AChE enzyme activity inhibition; series mostly up to 115 µM; activity change, negative = inhibition: at the top concentration
# How it was run: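 rhAChE 50 mU/mL (dispensed) + cpd or DMSO, 30 min RT; add DTNB/acetylthiocholine cocktail, 10 min RT; colorimetric thiocholine readout. qHTS, 1536-well format.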
# % is set by controls: 0 for no effect and ±100 for the full control effect.
# Chain of Acetylcholinesterase (Homo sapiens) (P22303 whole entry, looked up): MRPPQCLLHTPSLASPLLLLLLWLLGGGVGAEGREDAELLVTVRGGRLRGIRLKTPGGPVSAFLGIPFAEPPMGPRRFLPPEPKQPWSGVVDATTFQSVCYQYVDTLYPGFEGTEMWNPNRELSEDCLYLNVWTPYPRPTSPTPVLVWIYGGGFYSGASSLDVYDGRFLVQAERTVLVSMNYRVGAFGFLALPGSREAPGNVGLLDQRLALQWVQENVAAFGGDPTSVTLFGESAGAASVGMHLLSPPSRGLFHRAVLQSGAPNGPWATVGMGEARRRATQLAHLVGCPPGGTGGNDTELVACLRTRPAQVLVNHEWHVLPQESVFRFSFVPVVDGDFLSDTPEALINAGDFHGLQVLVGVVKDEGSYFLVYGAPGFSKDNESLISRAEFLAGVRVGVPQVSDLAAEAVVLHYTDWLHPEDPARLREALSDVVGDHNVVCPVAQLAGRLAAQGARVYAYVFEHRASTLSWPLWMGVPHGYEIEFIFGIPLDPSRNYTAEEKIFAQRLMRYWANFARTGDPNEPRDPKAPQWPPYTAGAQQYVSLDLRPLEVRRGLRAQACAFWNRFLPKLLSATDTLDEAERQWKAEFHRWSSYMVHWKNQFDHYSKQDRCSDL
SMILES,Potency,"activity change, negative = inhibition",outcome
Nc1ccc(Cl)cc1Cl,inactive,,
C=CC(=O)OCCCC,inactive,,
O=C(O)C(c1ccc(Cl)cc1)c1ccc(Cl)cc1,,4.54% (inactive),
Clc1ccccc1-c1ccccc1Cl,,-1.4% (inactive),
C[C@@]12C(=O)OC(=O)[C@]1(C)C1CCC2O1,,-0.123% [at 53 µM] (inactive),
Cc1cccc([N+](=O)[O-])c1C,inactive,,
Brc1c2ccccc2cc2ccccc12,,0.39% (inactive),
CC(CCl)OC(C)CCl (centres undefined),,0.143% (inactive),
Nc1cccc([N+](=O)[O-])c1,,1.09% (inactive),
Brc1ccc(Br)c(Br)c1,inactive,,
Oc1c(Cl)ccc(Cl)c1Cl,inactive,,
C1=CC2C3C=CC(C3)C2C1 (centres undefined),,1.92% (inactive),
Brc1c2ccccc2c(Br)c2ccccc12,,0.273% [at 10.5 µM] (inactive),
COCCOC(=O)c1ccccc1C(=O)OCCOC,inactive,,
c1ccncc1,,,inactive
CCc1cccc(C)c1N,,-0.96% (inactive),

# Molecular target: Acetylcholinesterase (Homo sapiens) (UniProt P22303)
# Assay: Acetylcholinesterase (AChE) small molecule antagonists: fluorescence cell-based qHTS assay (AID 1347398); note: nearly all actives have a fitted effect of over 50% in size; note: potency is the fitted concentration of half-maximal effect
# Settings: SH-SY5Y cells; Potency: AChE activity; outcome: AChE activity; series mostly up to 115 µM; activity change, negative = inhibition: at the top concentration
# How it was run: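 Read-out is Thiolite Green fluorescence at Ex/Em = 490/520 nm, formed by reaction with thiocholine released when cellular AChE in SH-SY5Y cells hydrolyzes acetylthiocholine. Compounds were preincubated 30 min at 37 C before substrate.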
SMILES,Potency,"activity change, negative = inhibition",outcome
Nc1ccc(Cl)cc1Cl,inactive,,
C=CC(=O)OCCCC,inactive,,
O=C(O)C(c1ccc(Cl)cc1)c1ccc(Cl)cc1,,2.96% (inactive),
Clc1ccccc1-c1ccccc1Cl,,2.31% (inactive),
C[C@@]12C(=O)OC(=O)[C@]1(C)C1CCC2O1,,5.96% [at 53.7 µM] (inactive),
Cc1cccc([N+](=O)[O-])c1C,inactive,,
Brc1c2ccccc2cc2ccccc12,,-4.57% (inactive),
CC(CCl)OC(C)CCl (centres undefined),,1.39% (inactive),
Nc1cccc([N+](=O)[O-])c1,,10.8% (inactive),
Brc1ccc(Br)c(Br)c1,inactive,,
Oc1c(Cl)ccc(Cl)c1Cl,inactive,,
C1=CC2C3C=CC(C3)C2C1 (centres undefined),,-0.464% (inactive),
Brc1c2ccccc2c(Br)c2ccccc12,,6.02% [at 10.5 µM] (inactive),
COCCOC(=O)c1ccccc1C(=O)OCCOC,inactive,,
CCCCC(CC)COC(=O)CCCCC(=O)OCC(CC)CCCC (centres undefined),inactive,,
c1ccncc1,,,inactive
CCc1cccc(C)c1N,34.5 µM (active) and inactive,,

# Molecular target: Acetylcholinesterase (Homo sapiens) (UniProt P22303)
# Assay: Acetylcholinesterase (AChE) small molecule antagonists: enzyme-based qHTS assay with human liver microsomes (AID 1347399); note: nearly all actives have a fitted effect of over 60% in size
# Settings: Potency: qHTS inhibition; outcome: qHTS inhibition; series mostly up to 115 µM; activity change, negative = inhibition: at the top concentration
# How it was run: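 Recombinant human AChE (50 mU/mL in the enzyme mix) and human liver microsomes (0.25 mg/mL final) were preincubated with compound and NADPH (0.25 mg/mL final) for 30 min at 37 C. Acetylthiocholine/DTNB was then added; thiocholine was read colorimetrically after 10 min at room temperature.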
SMILES,Potency,"activity change, negative = inhibition",outcome
C=CC(=O)OCCCC,inactive,,
O=C(O)C(c1ccc(Cl)cc1)c1ccc(Cl)cc1,,-0.458% (inactive),
Clc1ccccc1-c1ccccc1Cl,,3.59% (inactive),
C[C@@]12C(=O)OC(=O)[C@]1(C)C1CCC2O1,,0.885% [at 53 µM] (inactive),
Cc1cccc([N+](=O)[O-])c1C,inactive,,
Brc1c2ccccc2cc2ccccc12,,0.27% (inactive),
CC(CCl)OC(C)CCl (centres undefined),,0.171% (inactive),
Nc1cccc([N+](=O)[O-])c1,,2.27% (inactive),
Brc1ccc(Br)c(Br)c1,inactive,,
Oc1c(Cl)ccc(Cl)c1Cl,inactive,,
C1=CC2C3C=CC(C3)C2C1 (centres undefined),,-5.69% (inactive),
Brc1c2ccccc2c(Br)c2ccccc12,,1.07% [at 10.5 µM] (inactive),
COCCOC(=O)c1ccccc1C(=O)OCCOC,inactive,,
CCCCC(CC)COC(=O)CCCCC(=O)OCC(CC)CCCC (centres undefined),inactive,,
c1ccncc1,,,inactive
CCc1cccc(C)c1N,inactive,,
